Screens (PubChem)
This is a sample that favours compounds with a hit; in the whole collection about 6.7% have one here.
PINK1 expr mod: PINK1 expression modulation; PINK1 immunofluorescence, high-content cytometry, 24 h; Potency, µM (top dose mostly 76.6 µM), for inactives: at the top dose activation (PINK1 increase), usual class: activators; 410,000 compounds, 0.2% hits; AID 624263; active = well fitted activation curve with a large enough effect; inconclusive = small, poorly fitted or top-dose-only effect; cell line not stated here; also: % of control where 0% means no effect; nearly all actives have a fitted effect of over 65% in size
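Decision-based qHTS: stable cells, 24 h exposure to five compound concentrations, CCCP as control. Fixed cells stained for PINK1 plus nuclear, mitochondrial and cell markers, cytometer read.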
KB-V1 MDR tox: kills drug-selected multidrug resistant KB-V1 cells | 400,000 compounds, 3.4% hits | AID 1347076 | KB-V1 MDR cells viability, CellTiter-Glo, 72 h | Potency, µM (highest dose often 46.1 µM), actives largely listed as cytotoxic; also: % is scaled to controls: 0 for no effect and ±100 for the full control effect; nearly all actives have a fitted effect of over 60% in size
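qHTS viability screen in drug-selected KB-V1 MDR cells: 72 h compound treatment at 37 degrees C, ATP luminescence end point.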
SW480 rereplic: DNA re-replication induction in SW480 cells; Potency, µM (highest dose often 46.1 µM), without a hit: top-dose re-replication activation, usual class: activators; 340,000 compounds, 1.8% hits; SW480 DNA re-replication, Hoechst DNA content imaging, 48 h; also: % of control where 0% means no effect; nearly all actives have a fitted effect of over 55% in size
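DNA re-replication was detected as more nuclei of elevated Hoechst intensity after 48 hr exposure to compound (23 nL pinned per well of 250 cells).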
KB-3-1 cytotox: kills parental KB-3-1 adenocarcinoma cells | KB-3-1 viability, CellTiter-Glo ATP luminescence, 72 h | Potency, µM (top dose mostly 46.1 µM), usual class: cytotoxic | 400,000 compounds, 1.4% hits | AID 1347075; also: % is scaled to controls: 0 for no effect and ±100 for the full control effect; nearly all actives have a fitted effect of over 60% in size
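KB-3-1 parental drug-naive adenocarcinoma cells in DMEM/10% FBS, incubated 72 h at 37 C with pin-transferred compounds across a concentration series. Viability by CellTiter-Glo luminescence; concentration-response curves fitted after normalization.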
MCF10A rerep: inducers of DNA re-replication in MCF 10A breast cells; Potency, µM (titrated, usually from 46.1 µM), for inactives: top-dose activity, positive = re-replication, actives largely listed as activators; AID 624296; MCF 10A DNA re-replication, Hoechst nuclear intensity, 48 h; 350,000 compounds, 2.9% hits; also: % of control where 0% means no effect; nearly all actives have a fitted effect of over 50% in size
The depositor's hits bear a star; [ ] = remark or other dose. Unless noted, calls follow the shape of the dose curve; as a rule, active = well fitted curve in the direction sought with a large enough effect; inconclusive = small, poorly fitted or top-dose-only effect, or another doubt; inactive = no such curve, though single readings can be large; an effect the other way counts as inactive or inconclusive. Potency is read from the fitted curve at half-maximal effect.

Results for CCOc1ccccc1NC(=O)c1ccc2[nH]c(C)c(C)c2c1 ?
PINK1 expr mod: 1%; KB-V1 MDR tox: inactive; SW480 rereplic: 23µM*; KB-3-1 cytotox: inactive; MCF10A rerep: inconclusive

What do the screens show for `CCc1ccccc1NC(=O)CN(C)C(=O)CSc1nn(-c2ccccc2)c(=S)s1`?
PINK1 expr mod: 3%; KB-V1 MDR tox: inactive; SW480 rereplic: inconclusive; KB-3-1 cytotox: inactive; MCF10A rerep: -7%

How did Cc1cc(C)c2nc(-c3ccccn3)cc(C(=O)NCCc3ccc(S(N)(=O)=O)cc3)c2c1 do in these assays?
PINK1 expr mod: 10%; KB-V1 MDR tox: inactive; SW480 rereplic: inconclusive; KB-3-1 cytotox: inactive; MCF10A rerep: inconclusive

Results for Cc1ccc(CN(Cc2ccco2)c2cnc(S(C)(=O)=O)nc2C(=O)Nc2ccc(Br)cc2)o1 ?
PINK1 expr mod: -2%; KB-V1 MDR tox: inconclusive; KB-3-1 cytotox: inactive

Results for Cc1cc(NC(=O)CCCC(=O)N(c2ccccc2)C(C(=O)NC2CCCCC2)c2cccs2)no1 (stereo not drawn) ?
PINK1 expr mod: 15%; KB-V1 MDR tox: 2.1µM*; SW480 rereplic: 2%; KB-3-1 cytotox: inactive; MCF10A rerep: -1%

Results for O=[N+]([O-])c1cnccc1-n1nnc2ccccc21 ?
PINK1 expr mod: 0%; KB-V1 MDR tox: inconclusive; KB-3-1 cytotox: inactive

What do the screens show for `CCOc1ccccc1N1CCN(C2=C(NS(=O)(=O)c3cccs3)C(=O)c3ccccc3C2=O)CC1`?
PINK1 expr mod: 5%; KB-V1 MDR tox: inconclusive; SW480 rereplic: 24%; KB-3-1 cytotox: inconclusive; MCF10A rerep: 23µM*

Results for Cc1ccc(NC(C(=O)c2ccccc2)c2ccccc2)cc1 (stereo not drawn) ?
PINK1 expr mod: 35µM*; KB-V1 MDR tox: inactive; SW480 rereplic: -9%; KB-3-1 cytotox: inconclusive; MCF10A rerep: inconclusive

How did COc1cccc(-c2nn(C)c3sc(C(=O)NCc4ccco4)cc23)c1 do in these assays?
PINK1 expr mod: 1%; KB-V1 MDR tox: inactive; SW480 rereplic: 9%; KB-3-1 cytotox: inconclusive; MCF10A rerep: 6.3µM*

How did CN(Cc1ccco1)c1cc(-c2ccc3c(c2)OCO3)ncn1 do in these assays?
PINK1 expr mod: 1%

How did Cc1cc(NCCN2CCOCC2)n2nc(C)c(-c3ccccc3)c2n1 do in these assays?
PINK1 expr mod: -2%; KB-V1 MDR tox: inactive; SW480 rereplic: -8%; KB-3-1 cytotox: inactive; MCF10A rerep: -1%

What do the screens show for `Cc1ccc(-c2c(C(=O)N/N=C/c3c[nH]c4ccccc34)nnn2-c2nonc2N)cc1`?
PINK1 expr mod: -2%; KB-V1 MDR tox: inactive; SW480 rereplic: -7%; KB-3-1 cytotox: inactive; MCF10A rerep: 0%

How did CCCCn1nnnc1C(c1ccccc1)N1CCN(c2ccc(C)cc2)CC1 (stereo not drawn) do in these assays?
PINK1 expr mod: 0%; KB-V1 MDR tox: inactive; KB-3-1 cytotox: inactive

How did Cc1ccccc1NC(=O)Cc1nc(COC(=O)c2nccnc2N)cs1 do in these assays?
PINK1 expr mod: 2%; KB-V1 MDR tox: inactive; KB-3-1 cytotox: inactive

What do the screens show for `COc1ccc(N2CCN(C(c3ccccc3OC)c3nnnn3C3CCCC3)CC2)cc1` (stereo not drawn)?
PINK1 expr mod: -1%; KB-V1 MDR tox: inactive; SW480 rereplic: 1%; KB-3-1 cytotox: inactive; MCF10A rerep: 6%

How did CC1(C)Cc2c(c(N3CCOCC3)nc3sc(C(N)=O)c(N)c23)CO1 do in these assays?
PINK1 expr mod: -1%; KB-V1 MDR tox: inactive; SW480 rereplic: -2%; KB-3-1 cytotox: inactive; MCF10A rerep: 4%

Results for CCOC(=O)c1nnc(-c2ccccc2)nc1Sc1ccccc1Cl ?
PINK1 expr mod: -3%; KB-V1 MDR tox: inactive; SW480 rereplic: inconclusive; KB-3-1 cytotox: inconclusive; MCF10A rerep: 6.5µM*

How did CCc1ccc(-c2cc3c(=O)n(CC(=O)NCCN4CCCCC4C)nc(C)n3n2)cc1 (stereo not drawn) do in these assays?
PINK1 expr mod: -2%; KB-V1 MDR tox: inactive; SW480 rereplic: 18µM*; KB-3-1 cytotox: inconclusive; MCF10A rerep: inconclusive

What do the screens show for `CCOc1ccc2c(c1)sc(N)[n+]2Cc1cc(C)cc2cccnc12`?
PINK1 expr mod: inconclusive; KB-V1 MDR tox: 1.3µM*; SW480 rereplic: 4.6µM*; KB-3-1 cytotox: 2.6µM*; MCF10A rerep: 8.2µM*

How did O=C(CN1C(=O)COc2ccccc21)N(Cc1ccccc1)Cc1ccccn1 do in these assays?
PINK1 expr mod: -2%[38.3 µM]; KB-V1 MDR tox: 15µM*; SW480 rereplic: 1%; KB-3-1 cytotox: inactive; MCF10A rerep: -3%

What do the screens show for `COCCNC(=O)CCn1c(=O)c2cc(OC)c(OC)cc2n(CC(=O)Nc2ccc(Cl)cc2F)c1=O`?
PINK1 expr mod: 0%; KB-V1 MDR tox: inactive; KB-3-1 cytotox: inactive

What do the screens show for `CCOC(=O)N1CCc2c(sc3c2C(=O)NC(c2cc(OC)c(OC)c(OC)c2)N3)C1` (stereo not drawn)?
PINK1 expr mod: 4%; KB-V1 MDR tox: inactive; KB-3-1 cytotox: 16µM*

How did Cc1cc(NC(=O)CSCc2nc(-c3cccc(F)c3)oc2C)no1 do in these assays?
PINK1 expr mod: 0%; KB-V1 MDR tox: inactive; SW480 rereplic: -4%; KB-3-1 cytotox: inactive; MCF10A rerep: 1%

What do the screens show for `Cc1ccc([C@H]2N[C@]3(CCCN(Cc4ccc(F)cc4)C3=O)[C@H]3C(=O)N(Cc4ccccc4)C(=O)[C@@H]23)cc1`?
PINK1 expr mod: 1%; KB-V1 MDR tox: inactive; KB-3-1 cytotox: inactive

How did O=C(CN1C(=O)CSc2ccc(S(=O)(=O)N3CCCCC3)cc21)NCc1ccc(F)cc1Cl do in these assays?
PINK1 expr mod: -3%; KB-V1 MDR tox: inactive; KB-3-1 cytotox: inactive

Results for CC1Cc2ccccc2N1C(=O)c1cc2c(=O)n3ccccc3nc2n1C (stereo not drawn) ?
PINK1 expr mod: -2%; KB-V1 MDR tox: 5.8µM*; SW480 rereplic: 14%; KB-3-1 cytotox: inconclusive; MCF10A rerep: inconclusive

Results for Cc1cccc(C(=O)NC(=S)Nc2ccc(N3CCOCC3)cc2)c1 ?
PINK1 expr mod: -1%; KB-V1 MDR tox: 18µM*; SW480 rereplic: -2%; KB-3-1 cytotox: inactive; MCF10A rerep: inconclusive

How did COc1cccc(-c2cnc3c(NC=O)cc(-c4ccccc4)cn23)c1 do in these assays?
PINK1 expr mod: 1%; KB-V1 MDR tox: 7.3µM*; KB-3-1 cytotox: 5.2µM*

Results for Cc1ccccc1NC(=O)Nc1nc(C2CCC(=O)N2)cs1 (stereo not drawn) ?
PINK1 expr mod: 1%; KB-V1 MDR tox: inactive; KB-3-1 cytotox: inactive

Results for O=C(/C=C/c1ccc(Br)o1)NC(c1ccccc1)c1ccccc1 ?
PINK1 expr mod: 8%; KB-V1 MDR tox: 23µM*; SW480 rereplic: 14%; KB-3-1 cytotox: inactive; MCF10A rerep: 1%

Results for Cc1ccc(SCC(=O)Nc2cccc(NC(=O)c3ccco3)c2)cc1 ?
PINK1 expr mod: 2%; KB-V1 MDR tox: 16µM*; SW480 rereplic: -8%; KB-3-1 cytotox: inactive; MCF10A rerep: inconclusive
